Changes are numbered by the printed parent chain; changes in the protein carry UniProt numbers. Over roughly 16,000 sequences, “ka relative to ugcaugu” has its median near 0.096; the highest 2% begin near 0.35. The entries come from a sample that favours the highest values as a whole.
T1: RBFOX1 RRM RbFoxmut (Fox-RRM*) (Homo sapiens, UniProt Q9NWB1 109-208, R118D;E147R;N151S;E152T)
T1 sequence: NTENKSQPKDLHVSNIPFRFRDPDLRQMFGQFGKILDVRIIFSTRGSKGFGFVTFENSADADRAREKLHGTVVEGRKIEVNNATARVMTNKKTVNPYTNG

B1: ACCUAUU (DNA:RNA)
RNA: GGGAGACCGGAAUUCAGAUUGUCCACCUAUUUUAAAUCCCGUCGUAGCCACCA
DNA 1: CAATCTGAATTCCGGTCTCCC
DNA 2: TGGTGGCTACGACGGGATT
B2: GCUCCGG (DNA:RNA)
RNA: B1 RNA with A25G, C27U, U28C, A29C, U30G, U31G
DNA 1: CAATCTGAATTCCGGTCTCCC
DNA 2: TGGTGGCTACGACGGGATT
B3: AUCUGAU (DNA:RNA)
RNA: B1 RNA with C26U, A29G, U30A
DNA 1: CAATCTGAATTCCGGTCTCCC
DNA 2: TGGTGGCTACGACGGGATT
B4: UCGGCUA (DNA:RNA)
RNA: B1 RNA with A25U, C27G, U28G, A29C, U31A
DNA 1: CAATCTGAATTCCGGTCTCCC
DNA 2: TGGTGGCTACGACGGGATT
B5: AAGGAAC (DNA:RNA)
RNA: B1 RNA with C26A, C27G, U28G, U30A, U31C
DNA 1: CAATCTGAATTCCGGTCTCCC
DNA 2: TGGTGGCTACGACGGGATT
B6: GCCACUG (DNA:RNA)
RNA: B1 RNA with A25G, U28A, A29C, U31G
DNA 1: CAATCTGAATTCCGGTCTCCC
DNA 2: TGGTGGCTACGACGGGATT
B7: AAGCCCU (DNA:RNA)
RNA: B1 RNA with C26A, C27G, U28C, A29C, U30C
DNA 1: CAATCTGAATTCCGGTCTCCC
DNA 2: TGGTGGCTACGACGGGATT
B8: CGAACAU (DNA:RNA)
RNA: B1 RNA with A25C, C26G, C27A, U28A, A29C, U30A
DNA 1: CAATCTGAATTCCGGTCTCCC
DNA 2: TGGTGGCTACGACGGGATT
B9: GCCGAGU (DNA:RNA)
RNA: B1 RNA with A25G, U28G, U30G
DNA 1: CAATCTGAATTCCGGTCTCCC
DNA 2: TGGTGGCTACGACGGGATT

What follows are binders tested against T1, RBFOX1 RRM RbFoxmut (Fox-RRM*) (assay: EMSA; HiTS-Eq, 1 nM pool, 10 min; buffer printed only for the single-RNA assays: 10 mM Tris pH 7.5, 150 mM NaCl, 3.4 mM EDTA, 0.001% NP-40, 30 C). Conditions: tags: His6 N-terminal (pET28a); label: 5' 32P.
Procedure, shortened: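 Purified RbFox RRM (wild type or mutant) was equilibrated for 10 min in 50 µL with 1 nM of a 5′-radiolabelled pool of RNA with 7 randomized nucleotides, its flanks annealed to DNA oligonucleotides, across increasing protein concentrations. Free RNA was separated by 8% native PAGE, excised, reverse-transcribed, PCR-barcoded and sequenced on an Illumina HiSeq 2500. Relative association constants came from read-count changes of each variant against the control reaction, normalised to the cognate motif.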

Binder | binding signal
B1 | 0.107 KA relative to UGCAUGU
B2 | 0.0646 KA relative to UGCAUGU
B3 | 0.0592 KA relative to UGCAUGU
B4 | 0.106 KA relative to UGCAUGU
B5 | 0.057 KA relative to UGCAUGU
B6 | 0.101 KA relative to UGCAUGU
B7 | 0.0868 KA relative to UGCAUGU
B8 | 0.0626 KA relative to UGCAUGU
B9 | 0.123 KA relative to UGCAUGU
